Shown is part of a subset that was picked to be rich in hits.
ROC1-CUL1 inh: inhibitors of human ROC1-CUL1 ubiquitin ligase activity | in vitro K48 di-Ub FRET, acceptor:donor ratio, 45 min | hit rate 0.6% among 140,000 | E3 ubiquitin-protein ligase RBX1 (Homo sapiens) + Cullin-1 (Homo sapiens), P62877+Q13616 | AID 1347404, 2020 | inhibition, % at 10 µM; in the data active means inhibition above about 25%
Target sequence (P62877 whole entry, looked up): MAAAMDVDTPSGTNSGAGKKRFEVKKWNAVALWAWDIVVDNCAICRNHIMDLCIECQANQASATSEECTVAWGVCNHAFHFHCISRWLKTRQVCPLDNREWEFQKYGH
Target sequence (Q13616 whole entry, looked up): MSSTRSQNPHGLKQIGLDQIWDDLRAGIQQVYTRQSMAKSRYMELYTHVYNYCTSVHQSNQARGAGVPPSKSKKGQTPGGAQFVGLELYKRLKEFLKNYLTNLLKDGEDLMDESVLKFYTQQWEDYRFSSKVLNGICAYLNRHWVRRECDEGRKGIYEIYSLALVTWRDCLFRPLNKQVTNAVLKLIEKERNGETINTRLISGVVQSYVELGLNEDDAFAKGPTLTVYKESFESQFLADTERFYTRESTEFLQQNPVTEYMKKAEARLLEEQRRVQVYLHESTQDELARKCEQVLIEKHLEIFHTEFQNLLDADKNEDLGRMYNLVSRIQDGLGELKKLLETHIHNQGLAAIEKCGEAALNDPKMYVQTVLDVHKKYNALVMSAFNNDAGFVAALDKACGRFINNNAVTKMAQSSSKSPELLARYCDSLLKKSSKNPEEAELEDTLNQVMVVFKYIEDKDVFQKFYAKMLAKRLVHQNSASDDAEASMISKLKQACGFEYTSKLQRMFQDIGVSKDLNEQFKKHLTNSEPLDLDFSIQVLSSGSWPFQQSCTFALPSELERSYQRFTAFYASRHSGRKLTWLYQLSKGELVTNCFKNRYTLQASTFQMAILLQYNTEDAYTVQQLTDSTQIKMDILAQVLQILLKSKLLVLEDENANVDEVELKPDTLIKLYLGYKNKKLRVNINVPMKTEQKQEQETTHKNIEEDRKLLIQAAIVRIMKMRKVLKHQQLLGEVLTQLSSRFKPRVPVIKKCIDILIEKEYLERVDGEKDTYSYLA
The depositor's hits bear a star.

For Cc1cccc(Cn2ccc(-c3cccc(-c4nc(C)cnc4C)c3)n2)n1 the results were ROC1-CUL1 inh -0.6.
`CCCCS(=O)(=O)N1CCCC(C(=O)Nc2ccccc2Cl)C1` (centres undefined) gave ROC1-CUL1 inh -5.1.
For CN(C)c1ccc(/C=C/C(=O)c2ccc3c4c(cccc24)CC3)cc1 the results were ROC1-CUL1 inh 3.5.
Screening CCOc1cc(/C=C2/SC(=Nc3ccc4ccccc4c3)NC2=O)cc(Cl)c1OCC(=O)O returned ROC1-CUL1 inh 99.3*.
COc1ccccc1/C=N/NC(=O)c1ccn(Cc2ccc(Cl)cc2Cl)n1 was read as ROC1-CUL1 inh 1.9.
For COc1ccc(C2C3=C(CC(C)(C)CC3=O)N(c3ccccc3)C(=N)C2C(=O)c2ccccc2)cc1 (centres undefined) the results were ROC1-CUL1 inh -1.9.
CCOC(=O)C(CC(=O)c1ccccc1)(CC(=O)c1ccccc1)C(=O)OCC was read as ROC1-CUL1 inh -2.8.
CC12CCC(C3=C1N=NC3)C2(C)C (centres undefined) was read as ROC1-CUL1 inh 0.8.
For Cc1sc2nc(SCC(=O)c3ccc(O)c(O)c3)[nH]c(=O)c2c1C the results were ROC1-CUL1 inh 67.5*.
Cc1c2ccccc2nc2c1cc1c3c(cccc32)CC1 was read as ROC1-CUL1 inh -5.7.
COC(=O)c1scc([N+](=O)[O-])c1-c1c([N+](=O)[O-])csc1C(=O)OC was read as ROC1-CUL1 inh -0.7.
For FC(F)(F)c1nc(-c2ccncc2)ncc1-c1nnnn1-c1ccc(Cl)cc1 the results were ROC1-CUL1 inh -4.1.
`Clc1ccc2sc(Sc3ccccn3)nc2c1` gave ROC1-CUL1 inh 7.3.
For COc1ccc(NC(=O)CN2C(=O)S/C(=C/c3cccn3-c3ccc(C)c(C)c3)C2=O)cc1 the results were ROC1-CUL1 inh -2.4.
For CC(=O)Oc1c(/C=C(\C#N)C(N)=O)[nH]c2ccccc12 the results were ROC1-CUL1 inh 46.8*.
O=C(CSc1ccc(Cl)nn1)c1ccccc1 was read as ROC1-CUL1 inh 4.5.
`CC1CC(OC(=O)c2cccnc2/C=C/c2ccccc2)CC(C)(C)C1` (centres undefined) gave ROC1-CUL1 inh 6.6.
For COc1cccc(/C=C/C(=O)C2C=C(Br)C=C(Br)C(=O)C2=O)c1 (centres undefined) the results were ROC1-CUL1 inh -3.3.
For CC(=O)CSc1ccc(Br)cc1 the results were ROC1-CUL1 inh 5.4.
For COC(=O)c1ccccc1NC(=O)COc1ccc(C2CCCCC2)cc1 the results were ROC1-CUL1 inh -4.1.
Cc1c(Cl)cccc1N1C(=O)/C(=C/c2cn(CC(=O)O)c3ccccc23)C(=O)NC1=S was read as ROC1-CUL1 inh 80.7*.
Screening COc1cc(C2C(C(=O)c3cc4ccccc4o3)C(=O)C(=O)N2c2nc3c(C)cc(C)cc3s2)ccc1OCc1ccccc1 (centres undefined) returned ROC1-CUL1 inh 4.3.
`CC(C)COC(=O)c1ccc(NC(=O)C2CCC(N3C(=O)C4C5C=CC(C6CC56)C4C3=O)CC2)cc1` (centres undefined) gave ROC1-CUL1 inh 2.7.
For Cn1cc(CCC(=O)N(Cc2cccnc2)CC2CCN(C3CCCC3)CC2)cn1 the results were ROC1-CUL1 inh -2.9.
`O=C(CN1C(=O)S/C(=C\c2ccco2)C1=O)c1ccc(Br)cc1` gave ROC1-CUL1 inh -1.2.
`COc1ccc(OC)c(C2C3=C(N=c4s/c(=C/c5ccccc5)c(=O)n42)c2ccccc2CC3)c1` (centres undefined) gave ROC1-CUL1 inh -6.9.
For N#C/C(=C\c1ccco1)C(=O)c1cccs1 the results were ROC1-CUL1 inh 57.2*.
O=C(Nc1ccc(S(=O)(=O)NCc2cccs2)cc1)c1ccc(Br)o1 was read as ROC1-CUL1 inh 9.2.
Screening CCOc1ccc2ccccc2c1CNC(C)C returned ROC1-CUL1 inh -1.7.
Screening O=C(Nc1ccc2c(c1)CN(Cc1ccn[nH]1)CC2)C1(c2ccccc2)CC1 returned ROC1-CUL1 inh 3.2.
Screening O=C(CN1C(=O)S/C(=C/c2ccc(-c3ccc(Cl)c(C(=O)O)c3)o2)C1=O)Nc1ccccc1 returned ROC1-CUL1 inh 104.0*.
For CCOc1ccc2cc(S(=O)(=O)O)ccc2c1N the results were ROC1-CUL1 inh 8.0.
Screening Cc1cc(C)c2c(n1)sc1c(=O)n(-c3cccc(C(F)(F)F)c3)nnc12 returned ROC1-CUL1 inh 3.9.
O=C1NC(=S)NC(=O)C1=Cc1cc(Br)c(Sc2ccc(Cl)cc2)o1 was read as ROC1-CUL1 inh 9.6.
Screening COc1ccc(OC)c(-c2cc(Cl)c3c(c2)CC(CNC(=O)[C@H]2C[C@@H]4C=C[C@H]2C4)O3)c1 (some centres undefined) returned ROC1-CUL1 inh 7.8.
`O=C1NC(=S)NC(=O)C1=Cc1ccc(OCc2ccc(Cl)cc2)c(Cl)c1` gave ROC1-CUL1 inh 3.7.
Cc1ccnc(NC(=O)c2ccc(Cl)cc2Cl)c1 was read as ROC1-CUL1 inh 5.7.
Screening Cc1ccccc1NC(=O)CN1C(=O)S/C(=C\c2ccc(-c3cccc(C(=O)O)c3C)o2)C1=O returned ROC1-CUL1 inh 11.5.
`CCOC(=O)c1ccc(N2C(=O)c3ccc(C(=O)Nc4ccc(O)cc4C(=O)O)cc3C2=O)cc1` gave ROC1-CUL1 inh 69.2*.
